The values below come from PubChem BioAssay.

Experiment [1] is described as follows: antimalarial activity against Dd2 strain (AID 2302;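 active = growth inhibition above 50% at the single 2 µM test dose, taken to imply half-maximal potency below 2 µM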;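 note: 0% = DMSO untreated growth and 100% = chloroquine plus artemisinin killed control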). To be noted: P. falciparum Dd2 in RBCs, LDH growth readout, 72 h; at 2 µM; hits give high values.
Experiment [2] is described as follows: HepG2 cytotoxicity, primary screen, cytotoxicity control for P. falciparum antimalarial project, cell-based, ATP luminescence (AID 2303;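 active = inhibition above 50%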;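 note: 0% = DMSO wells and 100% = digitonin-killed cells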). The following applies: HepG2 viability, 24-48 h, at 10 µM, hits give high values.
The target of experiment [3] is L-lactate dehydrogenase (Plasmodium falciparum (isolate CDC / Honduras)) (UniProt Q27743). Briefly: PfLDH activity inhibition – cell lysate, 3D7 strain, counter-screen for P. falciparum growth inhibition project (AID 2304).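 Note: 0% = vehicle and 100% = reference inhibitor.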 To be noted: P. falciparum 3D7 crude extract, LDH APAD/NBT absorbance; at 2 µM; hits give high values. For orientation: The purpose of a counterscreen is to sort out artefacts and off-target activity.
Chain of L-lactate dehydrogenase (Plasmodium falciparum (isolate CDC / Honduras)) (Q27743 whole entry, looked up): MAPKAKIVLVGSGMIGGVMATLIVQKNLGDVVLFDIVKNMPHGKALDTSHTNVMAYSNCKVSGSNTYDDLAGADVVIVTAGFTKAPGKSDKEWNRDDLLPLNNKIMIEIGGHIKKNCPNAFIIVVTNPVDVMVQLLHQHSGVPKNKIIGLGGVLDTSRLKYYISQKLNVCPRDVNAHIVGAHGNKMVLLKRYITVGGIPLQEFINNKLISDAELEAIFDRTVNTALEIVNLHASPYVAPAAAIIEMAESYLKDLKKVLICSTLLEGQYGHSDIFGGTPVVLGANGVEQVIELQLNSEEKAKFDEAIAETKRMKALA

Experiment [4] in a line: inhibition of 3D7 malaria parasite growth – strain 3D7 (AID 2306).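 Note: 0% = DMSO wells and 100% = chloroquine plus artemisinin control wells.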 The following applies: P. falciparum 3D7 erythrocytic growth, LDH absorbance, 72 h; at 2 µM; hits give high values.
Experiment [5] deals with Calcium-dependent protein kinase 1 (Plasmodium falciparum (isolate 3D7)) (UniProt P62344). The experiment is described as follows: PfCDPK1 kinase inhibitors, biochemical, TCAMS library (AID 1159585; cut-off not given, nearly all actives have IC50 up to about 0.98 µM;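 note: inhibitors leave more ATP so luminescence rises with inhibition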). The following applies: recombinant PfCDPK1, Kinase-Glo ATP depletion luminescence. On the technique in general: Kinase-Glo measures the ATP left after a reaction by luminescence.
Chain of Calcium-dependent protein kinase 1 (Plasmodium falciparum (isolate 3D7)) (P62344 whole entry, looked up): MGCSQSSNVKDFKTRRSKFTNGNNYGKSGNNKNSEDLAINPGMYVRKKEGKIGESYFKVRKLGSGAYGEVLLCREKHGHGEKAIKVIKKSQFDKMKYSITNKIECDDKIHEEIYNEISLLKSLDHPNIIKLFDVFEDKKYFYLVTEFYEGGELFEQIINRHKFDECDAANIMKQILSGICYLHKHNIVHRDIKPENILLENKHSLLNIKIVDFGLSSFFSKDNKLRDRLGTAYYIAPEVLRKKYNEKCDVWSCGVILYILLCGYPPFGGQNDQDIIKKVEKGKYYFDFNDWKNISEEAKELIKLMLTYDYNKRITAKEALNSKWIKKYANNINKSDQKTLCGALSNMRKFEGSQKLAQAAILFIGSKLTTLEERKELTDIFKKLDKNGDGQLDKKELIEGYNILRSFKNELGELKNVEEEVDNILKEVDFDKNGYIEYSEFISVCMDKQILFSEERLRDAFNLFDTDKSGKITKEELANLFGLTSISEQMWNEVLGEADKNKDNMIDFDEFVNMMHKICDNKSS

Experiment [6] concerns the target Plasmodium falciparum protein kinase 6 (PK6, PF3D7_1337100) (UniProt Q8IDW1). Briefly: PfPK6 kinase inhibitors, biochemical, TCAMS library (AID 1159586). The following applies: recombinant PfPK6, Kinase-Glo ATP depletion luminescence.
Experiment [7] deals with Protein kinase 7 (PK7), Plasmodium falciparum 3D7 (PF3D7_0213400) (UniProt Q7YTF7). Briefly: inhibition of Plasmodium PK7 catalytic activity – biochemical, TCAMS antimalarial set, Kinase-Glo luminescence (AID 1159587). The following applies: recombinant PfPK7, Kinase-Glo ATP depletion luminescence.
Chain of Protein kinase 7 (PK7), Plasmodium falciparum 3D7 (PF3D7_0213400) (Q7YTF7 1-343): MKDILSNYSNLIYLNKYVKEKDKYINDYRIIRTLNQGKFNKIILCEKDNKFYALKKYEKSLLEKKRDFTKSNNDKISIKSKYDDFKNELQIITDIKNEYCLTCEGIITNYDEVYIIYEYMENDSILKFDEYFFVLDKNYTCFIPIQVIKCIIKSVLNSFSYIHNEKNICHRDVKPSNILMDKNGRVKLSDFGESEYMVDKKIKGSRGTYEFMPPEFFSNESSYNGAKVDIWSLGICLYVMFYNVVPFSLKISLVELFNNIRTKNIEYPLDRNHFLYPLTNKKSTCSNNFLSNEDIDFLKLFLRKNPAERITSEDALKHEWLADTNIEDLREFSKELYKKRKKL
Experiment [8] concerns the target Calcium-dependent protein kinase 4 (Plasmodium falciparum (isolate 3D7)) (UniProt Q8IBS5). Briefly: PfCDPK4 kinase inhibitors, biochemical, TCAMS library (AID 1159588; cut-off not given, nearly all actives have IC50 up to about 0.91 µM). To be noted: recombinant PfCDPK4, Kinase-Glo ATP depletion luminescence.

A number with no mark means an inactive call. For some of these results: Potency and affinity values are given separately. The source made the active and inactive calls. Unless noted, the rule behind the calls is not given here.

Chain of Calcium-dependent protein kinase 4 (Plasmodium falciparum (isolate 3D7)) (Q8IBS5 whole entry, looked up): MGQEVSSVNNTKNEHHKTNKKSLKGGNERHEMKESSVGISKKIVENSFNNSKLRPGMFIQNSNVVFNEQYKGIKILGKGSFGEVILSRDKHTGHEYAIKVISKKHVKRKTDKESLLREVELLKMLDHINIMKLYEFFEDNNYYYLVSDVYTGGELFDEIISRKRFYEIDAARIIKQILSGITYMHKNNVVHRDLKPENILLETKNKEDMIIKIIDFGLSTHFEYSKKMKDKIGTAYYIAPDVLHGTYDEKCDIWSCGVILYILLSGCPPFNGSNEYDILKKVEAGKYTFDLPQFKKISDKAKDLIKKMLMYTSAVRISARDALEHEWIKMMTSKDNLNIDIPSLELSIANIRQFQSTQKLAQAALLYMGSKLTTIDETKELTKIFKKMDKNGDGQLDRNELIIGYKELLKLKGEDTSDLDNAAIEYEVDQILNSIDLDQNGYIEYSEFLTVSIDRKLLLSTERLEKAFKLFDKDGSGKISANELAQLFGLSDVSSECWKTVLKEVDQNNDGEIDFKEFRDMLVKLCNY
Chain of Plasmodium falciparum protein kinase 6 (PK6, PF3D7_1337100) (Q8IDW1 1-305): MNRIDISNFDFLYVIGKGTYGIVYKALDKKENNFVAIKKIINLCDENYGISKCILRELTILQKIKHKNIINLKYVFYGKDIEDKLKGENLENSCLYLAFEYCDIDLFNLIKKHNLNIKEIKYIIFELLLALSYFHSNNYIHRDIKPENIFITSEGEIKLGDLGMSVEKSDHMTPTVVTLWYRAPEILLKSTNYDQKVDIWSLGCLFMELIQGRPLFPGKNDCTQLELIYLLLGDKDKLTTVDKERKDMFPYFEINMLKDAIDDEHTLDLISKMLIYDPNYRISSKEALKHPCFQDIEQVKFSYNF

As for `CO/C(=C\C=C\c1cc2cc(Cl)c(Cl)cc2[nH]1)C(=O)NCCCN1CCN(c2cccc(O)c2)CC1`, the results for the growth inhibition in experiment [1] and in experiment [4] were 100% (active) and 91% (active), respectively. The values for the inhibition in experiment [2] and in experiment [3] were 46% and -2%, respectively. The outcome in experiment [5], in experiment [6], in experiment [7] and in experiment [8] was inactive.
Consider `CC(=O)c1c(Cc2ccccc2Cl)c[nH]c1C`, for which the growth inhibition in experiment [1] is 53% (active); in experiment [4], 95% (active). In addition, the inhibition (as a rule, the relative decrease from the control value, in per cent) in experiment [2] is -2%; in experiment [3], 0%. In addition, the outcome in experiment [5], in experiment [6], in experiment [7] and in experiment [8] was inactive.
As to `CCn1cc(C=C2Oc3c(ccc(O)c3CN3CCCCC3)C2=O)c2cc(OC)ccc21`, the growth inhibition in experiment [1] and in experiment [4] was 99% (active) throughout. Moreover, the inhibition in experiment [2] is -9%; in experiment [3] it was -1%. In addition, the outcome in experiment [5], in experiment [6], in experiment [7] and in experiment [8] was inactive.
Take `Cc1ccc(Cn2ncc(N3CCC(N)CC3)c(Cl)c2=O)cc1NC(=O)Nc1ccc(-c2ccccc2)cc1`: the growth inhibition in experiment [1] is 25%; in experiment [4] it was 90% (active). The inhibition in experiment [2] was 29%; in experiment [3], -5%. Further, the result in experiment [5], in experiment [6], in experiment [7] and in experiment [8] was inactive.
As for `CCCc1cc(Cc2cnc(N)nc2N)cc(CC)c1O`, the growth inhibition in experiment [1] is -3%; in experiment [4] it was 87% (active). The inhibition in experiment [2] was 56% (active); in experiment [3] it was -3%. For the same compound, the result in experiment [5], in experiment [6], in experiment [7] and in experiment [8] was inactive.
On to `CC(C)C[C@H](NC(=O)[C@H](Cc1ccccc1)NC(=O)CCN1C(=O)COc2ccc(C(=O)O)cc21)C(=O)NC(CC1CCCCC1)C(O)CC(=O)NCCCn1ccnc1` (stereo not given in full), for which the growth inhibition was -4% in experiment [1] and 99% (active) in experiment [4]. In addition, the inhibition is -3% in experiment [2] and -8% in experiment [3]. The outcome in experiment [5], in experiment [6], in experiment [7] and in experiment [8] was inactive.
On to `COc1ccc(Br)cc1/C=C/C(=O)Nc1cccc(C2CCCN(C)C2)c1` (stereo not given), for which the growth inhibition was 30% in experiment [1] and 99% (active) in experiment [4]. In addition, the inhibition in experiment [2] is 12%; in experiment [3], 1%. In addition, the result in experiment [5], in experiment [6], in experiment [7] and in experiment [8] was inactive.
For `N#CC(c1ccc(Cl)cc1)c1ccc2c(C(F)(F)F)cc(C(F)(F)F)nc2n1` (stereo not given), the growth inhibition is 54% (active) in experiment [1] and 97% (active) in experiment [4]. Besides, the inhibition was 68% (active) in experiment [2] and 1% in experiment [3]. Also, the result in experiment [5], in experiment [6], in experiment [7] and in experiment [8] was inactive.
With `COCCNCc1ccc(-c2ccc3c(Nc4ccc(F)cc4Cl)ccnc3c2)o1`, the growth inhibition in experiment [1] and in experiment [4] was 100% (active) each time. Further, the figures for the inhibition in experiment [2] and in experiment [3] were 22% and 2%, respectively. The outcome in experiment [5], in experiment [6], in experiment [7] and in experiment [8] was inactive.
On to `Nc1nc(N)c2cc(C#Cc3ccc(-c4ccccc4)cc3)ccc2n1`, for which the results for the growth inhibition in experiment [1] and in experiment [4] were 3% and 94% (active), respectively. The inhibition is 20% in experiment [2] and 0% in experiment [3]. The outcome in experiment [5], in experiment [6], in experiment [7] and in experiment [8] was inactive.
On to `Cc1sc(N2CCCCC2)nc1C(=O)Nc1ccc(F)cc1C(F)(F)F`, for which the growth inhibition in experiment [1] is 35%; in experiment [4], 86% (active). Besides, the inhibition in experiment [2] was -18%; in experiment [3], 2%. The result in experiment [5], in experiment [6], in experiment [7] and in experiment [8] was inactive.
For `CCn1c(Sc2ccc(C#N)c([N+](=O)[O-])c2)nnc1-c1ccc(Cl)cc1`, the growth inhibition in experiment [1] was 93% (active); in experiment [4] it was 97% (active). The inhibition is 0% in experiment [2] and 6% in experiment [3]. The outcome in experiment [5], in experiment [6], in experiment [7] and in experiment [8] was inactive.
For the compound `CCN(CC)CCN(Cc1ccc(-c2ccc(C(F)(F)F)cc2)cc1)C(=O)Cn1c(CCc2c(F)cccc2F)nc(=O)c2ccccc21`, the growth inhibition in experiment [1] was 61% (active); in experiment [4], 102% (active). The inhibition was 36% in experiment [2] and -3% in experiment [3]. For the same compound, the outcome in experiment [5], in experiment [6], in experiment [7] and in experiment [8] was inactive.
For `CCc1cn2c3c(cc(C(=O)N[C@@H](Cc4ccccc4)[C@H](O)CNCc4cccc(C)c4)cc13)N(C)S(=O)(=O)CC2`, the results for the growth inhibition in experiment [1] and in experiment [4] were 98% (active) and 96% (active), respectively. Besides, the inhibition in experiment [2] and in experiment [3] was 5% each time. In addition, the outcome in experiment [5], in experiment [6], in experiment [7] and in experiment [8] was inactive.
With `CCCCc1cc(NCc2ccncc2)nc(Nc2ccc(C)cc2)n1`, the growth inhibition in experiment [1] is 59% (active); in experiment [4] it was 101% (active). The inhibition in experiment [2] was 7%; in experiment [3], -4%. For the same compound, the result in experiment [5], in experiment [6], in experiment [7] and in experiment [8] was inactive.
For the compound `COc1ccc2nccc([C@@H](O)CN3CCC(NCc4ccc5c(c4)N(C)C(=O)CO5)CC3)c2c1`, the growth inhibition in experiment [1] is 95% (active); in experiment [4], 101% (active). The inhibition is -3% in experiment [2] and 6% in experiment [3]. The result in experiment [5], in experiment [6], in experiment [7] and in experiment [8] was inactive.
As for `CN(C(=O)NCCc1ccccc1)C1CCN(CCCCCNC(=O)/C=C/c2ccc(Cl)c(Cl)c2)CC1`, the results for the growth inhibition in experiment [1] and in experiment [4] were 11% and 93% (active), respectively. Moreover, the figures for the inhibition in experiment [2] and in experiment [3] were 43% and -7%, respectively. Besides, the outcome in experiment [5], in experiment [6], in experiment [7] and in experiment [8] was inactive.
`CC(Nc1cc(-c2ccccn2)nc(-c2ccccn2)n1)c1ccccc1` (stereo not given): the growth inhibition in experiment [1] is 98% (active); in experiment [4], 85% (active). Also, the inhibition was 61% (active) in experiment [2] and -3% in experiment [3]. Moreover, the outcome in experiment [5], in experiment [6], in experiment [7] and in experiment [8] was inactive.
For the compound `COc1ccc2c(NN=Cc3cccc(F)c3)ccnc2c1`, the growth inhibition in experiment [1] was 95% (active); in experiment [4], 101% (active). Further, the results for the inhibition in experiment [2] and in experiment [3] were 49% and -5%, respectively. The result in experiment [5], in experiment [6], in experiment [7] and in experiment [8] was inactive.
With `N#Cc1ccc(-c2ccc(C(=O)NCCCCN3CCC(c4cc(Br)c5c(c4OCC(N)=O)CCCC5)CC3)cc2)cc1`, the figures for the growth inhibition in experiment [1] and in experiment [4] were 89% (active) and 100% (active), respectively. Further, the inhibition in experiment [2] is 23%; in experiment [3] it was 6%. In addition, the result in experiment [5], in experiment [6], in experiment [7] and in experiment [8] was inactive.
